NS1 function inh: influenza NS1 inhibition; Potency, µM (doses to about 46.1 µM), without a hit: at the highest dose activity, positive = more growth; 0.4% of 270,000 active; AID 2326; calls by dose curve; further: actives are rising curves; nearly all actives have a fitted effect of over 50% in size
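Read-out: OD600 growth recovery of NS1-expressing budding yeast. Cells grown overnight at 30C in -URA glucose medium, washed, resuspended and diluted 1:100 in 2% galactose assay medium, pH 6.0. Same strain lacking NS1 served as positive control.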
TbPYK inhibitor: inhibitors of Trypanosoma brucei pyruvate kinase; Potency, µM (series often up to 76.8 µM), without a hit: top-dose activity, negative = inhibition, usual class: inhibitors; 0.12% of 410,000 active; Q57TT1; TbPYK enzyme, Kinase-Glo Plus ATP luminescence, 45 min; further: on the % scale 0 is the no-effect control and ±100 the full control effect; nearly all actives have a fitted effect of over 50% in size
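Quantitative HTS: titrated library compounds versus trypanosomal pyruvate kinase in TEA buffer (pH 7.2) containing KCl, MgCl2, BSA and Tween-20. Reactions were initiated with ADP, 130 uM final. Kinase-Glo Plus luminescence was read after 45 min at RT.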
Sm TGR inh: blocks Schistosoma mansoni thioredoxin glutathione reductase; 3% of 360,000 active; Potency, µM (doses to about 114 µM), without a hit: at the top dose activity change, negative = inhibition, actives largely listed as inhibitors; purified TGR, DTNB reduction, TNB absorbance 405 nm; further: on the % scale 0 is the no-effect control and ±100 the full control effect; nearly all actives have a fitted effect of over 60% in size
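TGR 20 nM + NADPH 100 uM (dispensed conc.), cpd preinc 15 min RT; start with NADPH (500 uM addition) then DTNB (15 mM addition). Kinetic TNB absorbance, 405 nm filter. Four-parameter Hill fit across titration.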
LmPK inh: LmPK (Leishmania mexicana) enzyme inhibition | 0.37% of 290,000 active | Q27686 | purified LmPK, Kinase-Glo ATP luminescence, 1 h | AID 1721 | Potency, µM (doses to about 57.5 µM), for inactives: top-dose activity change, negative = inhibition, most hits filed as inhibitors; further: on the % scale 0 is the no-effect control and ±100 the full control effect
Target sequence (Q27686 whole entry, looked up): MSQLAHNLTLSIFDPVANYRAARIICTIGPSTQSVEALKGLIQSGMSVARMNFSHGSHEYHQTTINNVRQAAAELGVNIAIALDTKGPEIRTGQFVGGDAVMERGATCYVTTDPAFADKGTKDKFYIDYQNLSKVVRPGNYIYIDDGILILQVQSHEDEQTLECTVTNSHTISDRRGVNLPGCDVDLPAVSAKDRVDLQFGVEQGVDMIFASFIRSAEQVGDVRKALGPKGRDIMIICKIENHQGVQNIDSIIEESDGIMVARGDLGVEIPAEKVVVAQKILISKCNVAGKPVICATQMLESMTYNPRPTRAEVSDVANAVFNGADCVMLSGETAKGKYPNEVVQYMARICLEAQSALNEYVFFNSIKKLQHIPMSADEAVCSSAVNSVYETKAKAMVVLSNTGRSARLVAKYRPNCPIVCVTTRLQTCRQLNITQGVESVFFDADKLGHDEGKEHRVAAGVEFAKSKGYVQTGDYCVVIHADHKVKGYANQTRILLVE
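Purified LmPK (0.1 nM) with 0.5 mM PEP and 0.1 mM ADP in imidazole buffer pH 7.2 with MgCl2/KCl, 1 h at room temperature. ATP formed was read by luciferase luminescence and normalized to no-enzyme and uninhibited controls.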
SARS PLpro yeast: SARS-CoV PLP inhibition in yeast; S. cerevisiae expressing SARS-CoV PLpro, growth rescue; 0.19% of 330,000 active; Potency, µM (series often up to 32.9 µM), for the others: at the top dose activity, positive = growth rescue, most hits filed as activators; AID 485353; calls by dose curve; further: 0% is about no effect; nearly all actives have a fitted effect of over 55% in size
RE007 growth inh: less growth of the S. pombe RE007 Vpr strain; S. pombe RE007 Vpr strain, BacTiter-Glo ATP luminescence, 24 h; Potency, µM (top dose mostly 92.2 µM), for the others: top-dose activity change, negative = less growth, most hits filed as inhibitors; 0.21% of 360,000 active; AID 651644; active means well fitted falling curve with a large enough effect; inconclusive means small, poorly fitted or top-dose-only effect; inactive means no such curve, though single readings can be large or run the other way; further: on the % scale 0 is the no-effect control and ±100 the full control effect; nearly all actives have a fitted effect of over 50% in size
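Fission yeast strain RE007, carrying one chromosomally integrated HIV-1 vpr copy, was seeded at OD 0.01 in PMG+AL medium with 23 nL pinned compound. After 24 h at 30 °C and 99% humidity, viability was read by BacTiter-Glo luminescence.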
* marks the source's active call; other numbers are inactive results; [ ] = another dose, or the depositor's remark. Most compounds without a hit are left out; they make up all but 3.3% or so of the library. Unless noted, the call rests on the fitted dose curve; in most records, active means well fitted curve in the direction sought with a large enough effect; inconclusive means small, poorly fitted or top-dose-only effect, or another doubt; inactive means no such curve, though single readings can be large; an effect the other way counts as inactive or inconclusive. Potency means the concentration at half of the fitted maximal effect.

`COC(=O)c1ccc(N2C(=O)CC(N3CCN(c4ccccc4)CC3)C2=O)cc1` (stereo not drawn) gave TbPYK inhibitor 0% and RE007 growth inh inconclusive.
Oc1ccc(-c2n[nH]c(=S)n2Cc2ccccc2)cc1 was read as NS1 function inh -19%, TbPYK inhibitor inconclusive, Sm TGR inh 2%, LmPK inh 8.9µM*, SARS PLpro yeast 2% and RE007 growth inh 14%.
`Cc1nc2c(c(C)c1CCC(=O)Nc1cccc(C(F)(F)F)c1)c(=O)n(C)c(=O)n2C` gave TbPYK inhibitor 6% and Sm TGR inh 7%.
O=c1c2cc(N3CCOCC3)ccc2[nH]c(=S)n1Cc1ccco1 was read as NS1 function inh 27%, TbPYK inhibitor inconclusive, Sm TGR inh 8.9µM*, LmPK inh -1%, SARS PLpro yeast -4% and RE007 growth inh 0%.
Cc1ccc(C)c(N2CCN(C(=O)Cn3ncc4c(=O)oc5ccccc5c43)CC2)c1 was read as TbPYK inhibitor 2% and Sm TGR inh 8.9µM*.
`O=C(Nc1ccc(-n2nncc2-c2ccco2)cc1)c1cc2ccccc2oc1=O` gave NS1 function inh 5µM*, TbPYK inhibitor -10%, Sm TGR inh -3%, LmPK inh 3%, SARS PLpro yeast 0% and RE007 growth inh 6%.
For O=C(COc1ccc(F)cc1)OCc1cc(=O)n2nc(C3CCCCC3)sc2n1 the results were TbPYK inhibitor -3% and Sm TGR inh 9%.
`COc1ccc(CNC(=O)CSCc2ccc(C)cc2)c(OC)c1` gave TbPYK inhibitor 1% and Sm TGR inh 4%.
For CCOc1cc(C2C3=C(CCCC3=O)N(C)C3=C2C(=O)CCC3)cc(Cl)c1O the results were NS1 function inh -3%, TbPYK inhibitor -6%, Sm TGR inh 35µM*, LmPK inh 3%, SARS PLpro yeast -19% and RE007 growth inh 16%.
Screening CCOC(=O)c1c(C)sc2c1N(C(=O)CCl)c1cc(Cl)ccc1S2 returned NS1 function inh -37%, TbPYK inhibitor -1%, Sm TGR inh 2.5µM*, LmPK inh 3%, SARS PLpro yeast -35% and RE007 growth inh 5%.
Screening CC(=O)Nc1ccc(S(=O)(=O)NCc2ccncc2)cc1 returned NS1 function inh 0%, TbPYK inhibitor 4%, Sm TGR inh 5%[57.1 µM], LmPK inh -4%, SARS PLpro yeast 1% and RE007 growth inh 3%.
N#Cc1nc(COc2ccccc2F)oc1NCCCn1ccnc1 was read as NS1 function inh -7%, TbPYK inhibitor -1%, Sm TGR inh 25µM*, LmPK inh 2%, SARS PLpro yeast 23% and RE007 growth inh -4%.
O=C(NC1CCCC1)c1ccc2c(c1)N(Cc1ccc(C(F)(F)F)cc1)C(=O)c1ccccc1S2 was read as TbPYK inhibitor 5% and Sm TGR inh 16%.
Screening COc1cc(/C=N/NC(=O)CN2CCOCC2)ccc1OCc1ccccc1 returned NS1 function inh -28%, TbPYK inhibitor 0%, Sm TGR inh -9%, LmPK inh -3%, SARS PLpro yeast -5% and RE007 growth inh -7%.
Screening c1cc(-c2cnn3cc(-c4ccc(OCCN5CCCCC5)cc4)cnc23)ccn1 returned TbPYK inhibitor 3%.
COc1cc(/C=C2\COC/C(=C\c3ccc(O)c(OC)c3)C2=O)ccc1O was read as NS1 function inh -9%, TbPYK inhibitor -5%, Sm TGR inh 50µM*, LmPK inh 11%, SARS PLpro yeast -1% and RE007 growth inh 44%.
Screening COc1ccc(-c2nc3ccc(NS(=O)(=O)c4ccc(C)cc4)cc3o2)cc1 returned TbPYK inhibitor 6% and Sm TGR inh 1%.
`CCOc1ncccc1C(=O)OCC(=O)Nc1ccc2c(c1)OCO2` gave TbPYK inhibitor -3%, Sm TGR inh -10%, LmPK inh -1%, SARS PLpro yeast -3% and RE007 growth inh -2%.
`COC(=O)c1c(Oc2ccc(Br)cc2)nnc(-c2ccccc2)c1-c1ccccc1` gave TbPYK inhibitor 0% and Sm TGR inh 2%.
For Cc1cc(N2CCOCC2)nc2ccc(NC(=O)CCC(=O)N3CCCCC3)cc12 the results were NS1 function inh -3%, TbPYK inhibitor 6%, Sm TGR inh 12%, LmPK inh 2%, SARS PLpro yeast 0% and RE007 growth inh -15%.
For COc1ccc(C(C)NC(=O)c2ccc(Br)cc2)cc1OC (stereo not drawn) the results were NS1 function inh -8%, TbPYK inhibitor 0%, Sm TGR inh -6%, LmPK inh 1%, SARS PLpro yeast -3% and RE007 growth inh -1%.
For O=C(O)CCC(=O)c1ccc2c(c1)OCCO2 the results were NS1 function inh inconclusive, TbPYK inhibitor 4%, Sm TGR inh -16%, LmPK inh -3%, SARS PLpro yeast -8% and RE007 growth inh -7%.
`Cc1ccn2c(Nc3c(C)cccc3C)c(-c3ccc(Cl)s3)nc2c1` gave TbPYK inhibitor 3% and Sm TGR inh -1%.
Screening CC(=O)/C(=N/Nc1cccc(C)c1)N1CCOCC1 returned NS1 function inh -1%, TbPYK inhibitor 1%, Sm TGR inh 50µM*, LmPK inh 5%, SARS PLpro yeast -3% and RE007 growth inh 340%.
For CN(O)/C=N/C(=S)Nc1ccc(Cl)cc1Cl the results were NS1 function inh -1%, TbPYK inhibitor -13%, Sm TGR inh 0.56µM*, LmPK inh -2%, SARS PLpro yeast 0% and RE007 growth inh -25%.
`COc1ccc(CNC(=O)c2ccc3c(c2)N(Cc2c(F)cccc2Cl)C(=O)CS3)cc1` gave TbPYK inhibitor 5% and Sm TGR inh 1%.
For O=c1c2c3c(sc2n(CCN2CCCC2)c(=O)n1Cc1ccco1)CCCCC3 the results were NS1 function inh inconclusive, TbPYK inhibitor -4%, Sm TGR inh 0%, LmPK inh 5%, SARS PLpro yeast 2% and RE007 growth inh -7%.
Screening O=C(CSc1nnc(CCCN2C(=O)c3cccc4cccc(c34)C2=O)n1-c1ccccc1)NCCCO returned NS1 function inh -15%, TbPYK inhibitor 5%, Sm TGR inh -2%, LmPK inh -1%, SARS PLpro yeast 6% and RE007 growth inh 5%.
For CCCCCOc1ccc(/C(C)=N/NC2=NCCN2)cc1 the results were NS1 function inh -59%, TbPYK inhibitor 8%, Sm TGR inh 0%, LmPK inh 4%, SARS PLpro yeast -2% and RE007 growth inh inconclusive.
For O=[N+]([O-])C(=C1Nc2ccccc2N1)C(Cl)=C(Cl)Cl the results were NS1 function inh 0%, TbPYK inhibitor -3%, Sm TGR inh 3.2µM*, LmPK inh 6%, SARS PLpro yeast -1% and RE007 growth inh 3%.

High-throughput results as filed in PubChem.
